Data as given in the supplement of paper PMC11732987, “Enantioselective OTUD7B fragment discovery through chemoproteomics screening and high-throughput optimisation” (Communications Chemistry, 2025).

Experiments:
Experiment in all cases: log2 ratio of Biotin-Ahx-Ub-VS probe labelling (compound/DMSO); higher = less target engagement, active = hit call of the paper (q ≤ 0.05, log2 ratio ≤ -1)
Conditions in all cases: treatment time: 3 h
[1] = compound: CCC1N(CCc2sccc12)C(=O)CCl
Summary of the method: (§1)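 DUBs in HEK293T lysate were labelled with Biotin-Ahx-Ub-VS (0.5 µM final, 1 h) after a 3 h treatment with compound at 50 or 200 µM or with DMSO, done in triplicate on 495 µg of lysate per sample. NeutrAvidin-enriched proteins were digested with LysC and trypsin and run by diaPASEF LC-MS/MS. Median-normalised label-free quantities gave average base-two log ratios of compound to DMSO by unpaired t-test, restricted to proteins with at least 2 unique peptides.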

[2] = compound: CN1c2ccccc2C(CS1(=O)=O)NC(=O)CCl
Summary of the method: as §1

[3] = compound: Cl.ClCC(=O)N1CCc2ncncc2C1
Summary of the method: as §1

[4] = compound: Cl.Cn1ncc2C(CCCc12)NC(=O)CCl
Summary of the method: as §1

[5] = compound: ClCC(=O)NC1CCOc2ccccc12
Summary of the method: as §1

[6] = compound: ClCC(=O)NC1CCCc2ccccc12
Summary of the method: (§2)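 Average ratios of compound to vehicle were obtained by unpaired t-test. Beforehand, 495 µg samples of HEK293T lysate in buffer with protease inhibitors were treated in triplicate with compound over a concentration series or vehicle for 3 h, then with 0.5 µM final Biotin-Ahx-Ub-VS for 1 h. Labelled deubiquitinases were NeutrAvidin-enriched, digested and quantified label-free by diaPASEF LC-MS/MS in Spectronaut, normalised to the global median. Values are log2 and cover proteins with at least two unique peptides.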

[7] = compound: ClCC(=O)N[C@@H]1CCCc2ccccc12
Summary of the method: as §2

[8] = compound: ClCC(=O)N[C@H]1CCCc2ccccc12
Summary of the method: as §2

[9] = compound: CCC1N(CCc2cc(OC)c(Cl)cc12)C(=O)CCl
Summary of the method: as §1

[10] = compound: CCCC1N(CCc2cc(OC)c(OC)cc12)C(=O)CCl
Summary of the method: as §1

Measured: log2 ratio of Biotin-Ahx-Ub-VS probe labelling

BAP1 (UniProt Q92560)
Chain of UniProt Q92560 (Q92560 whole entry): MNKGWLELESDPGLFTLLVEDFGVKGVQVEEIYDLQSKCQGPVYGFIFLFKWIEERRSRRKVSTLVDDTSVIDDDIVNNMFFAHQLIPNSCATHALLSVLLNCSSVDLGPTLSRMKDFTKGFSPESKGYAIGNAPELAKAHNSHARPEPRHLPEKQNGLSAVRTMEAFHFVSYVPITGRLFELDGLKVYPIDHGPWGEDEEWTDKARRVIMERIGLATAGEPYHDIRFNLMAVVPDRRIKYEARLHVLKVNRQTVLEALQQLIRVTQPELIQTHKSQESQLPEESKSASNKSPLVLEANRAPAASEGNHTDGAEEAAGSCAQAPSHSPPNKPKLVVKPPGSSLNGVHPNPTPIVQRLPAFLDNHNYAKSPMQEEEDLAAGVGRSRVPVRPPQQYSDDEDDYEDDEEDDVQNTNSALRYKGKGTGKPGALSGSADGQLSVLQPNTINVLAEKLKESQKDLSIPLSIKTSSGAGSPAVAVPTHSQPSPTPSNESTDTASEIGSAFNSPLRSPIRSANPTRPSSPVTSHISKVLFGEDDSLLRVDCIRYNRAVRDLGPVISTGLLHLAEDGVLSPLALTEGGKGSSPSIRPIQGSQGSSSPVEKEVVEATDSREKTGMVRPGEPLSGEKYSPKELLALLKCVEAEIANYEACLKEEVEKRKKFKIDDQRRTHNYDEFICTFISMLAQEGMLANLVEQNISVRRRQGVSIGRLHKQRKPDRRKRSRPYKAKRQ
active: [2]; compound concentration: 200uM -2.09 | [3]; compound concentration: 200uM -1.04 | [4]; compound concentration: 200uM -1.03 | [5]; compound concentration: 200uM -2.15 | [6]; compound concentration: 200uM -1.34 | [7]; compound concentration: 200uM -1.54 | [8]; compound concentration: 200uM -1.39
inactive: [1]; compound concentration: 50uM -0.142 | [1]; compound concentration: 200uM -0.347 | [2]; compound concentration: 50uM -0.805 | [3]; compound concentration: 50uM -0.468 | [4]; compound concentration: 50uM -0.38 | [5]; compound concentration: 50uM -0.598 | [6]; compound concentration: 0.78uM -0.121 | [6]; compound concentration: 1.56uM 0.0581 | [6]; compound concentration: 3.13uM -0.0976 | [6]; compound concentration: 6.25uM -0.0118 | [6]; compound concentration: 12.5uM -0.122 | [6]; compound concentration: 25uM -0.306 | [6]; compound concentration: 50uM -0.368 | [6]; compound concentration: 100uM -0.762 | [7]; compound concentration: 0.78uM -0.169 | [7]; compound concentration: 1.56uM -0.0659 | [7]; compound concentration: 3.13uM -0.0706 | [7]; compound concentration: 6.25uM -0.137 | [7]; compound concentration: 12.5uM -0.178 | [7]; compound concentration: 25uM -0.163 | [7]; compound concentration: 50uM -0.418 | [7]; compound concentration: 100uM -0.683 | [8]; compound concentration: 0.78uM -0.119 | [8]; compound concentration: 1.56uM -0.0453 | [8]; compound concentration: 3.13uM -0.0819 | [8]; compound concentration: 6.25uM 0.12 | [8]; compound concentration: 12.5uM -0.18 | [8]; compound concentration: 25uM -0.239 | [8]; compound concentration: 50uM -0.305 | [8]; compound concentration: 100uM -0.756 | [9]; compound concentration: 50uM -0.0732 | [9]; compound concentration: 200uM -0.717 | [10]; compound concentration: 50uM -0.385 | [10]; compound concentration: 200uM -0.766

USP54 (UniProt Q70EL1)
Chain of UniProt Q70EL1 (Q70EL1 whole entry): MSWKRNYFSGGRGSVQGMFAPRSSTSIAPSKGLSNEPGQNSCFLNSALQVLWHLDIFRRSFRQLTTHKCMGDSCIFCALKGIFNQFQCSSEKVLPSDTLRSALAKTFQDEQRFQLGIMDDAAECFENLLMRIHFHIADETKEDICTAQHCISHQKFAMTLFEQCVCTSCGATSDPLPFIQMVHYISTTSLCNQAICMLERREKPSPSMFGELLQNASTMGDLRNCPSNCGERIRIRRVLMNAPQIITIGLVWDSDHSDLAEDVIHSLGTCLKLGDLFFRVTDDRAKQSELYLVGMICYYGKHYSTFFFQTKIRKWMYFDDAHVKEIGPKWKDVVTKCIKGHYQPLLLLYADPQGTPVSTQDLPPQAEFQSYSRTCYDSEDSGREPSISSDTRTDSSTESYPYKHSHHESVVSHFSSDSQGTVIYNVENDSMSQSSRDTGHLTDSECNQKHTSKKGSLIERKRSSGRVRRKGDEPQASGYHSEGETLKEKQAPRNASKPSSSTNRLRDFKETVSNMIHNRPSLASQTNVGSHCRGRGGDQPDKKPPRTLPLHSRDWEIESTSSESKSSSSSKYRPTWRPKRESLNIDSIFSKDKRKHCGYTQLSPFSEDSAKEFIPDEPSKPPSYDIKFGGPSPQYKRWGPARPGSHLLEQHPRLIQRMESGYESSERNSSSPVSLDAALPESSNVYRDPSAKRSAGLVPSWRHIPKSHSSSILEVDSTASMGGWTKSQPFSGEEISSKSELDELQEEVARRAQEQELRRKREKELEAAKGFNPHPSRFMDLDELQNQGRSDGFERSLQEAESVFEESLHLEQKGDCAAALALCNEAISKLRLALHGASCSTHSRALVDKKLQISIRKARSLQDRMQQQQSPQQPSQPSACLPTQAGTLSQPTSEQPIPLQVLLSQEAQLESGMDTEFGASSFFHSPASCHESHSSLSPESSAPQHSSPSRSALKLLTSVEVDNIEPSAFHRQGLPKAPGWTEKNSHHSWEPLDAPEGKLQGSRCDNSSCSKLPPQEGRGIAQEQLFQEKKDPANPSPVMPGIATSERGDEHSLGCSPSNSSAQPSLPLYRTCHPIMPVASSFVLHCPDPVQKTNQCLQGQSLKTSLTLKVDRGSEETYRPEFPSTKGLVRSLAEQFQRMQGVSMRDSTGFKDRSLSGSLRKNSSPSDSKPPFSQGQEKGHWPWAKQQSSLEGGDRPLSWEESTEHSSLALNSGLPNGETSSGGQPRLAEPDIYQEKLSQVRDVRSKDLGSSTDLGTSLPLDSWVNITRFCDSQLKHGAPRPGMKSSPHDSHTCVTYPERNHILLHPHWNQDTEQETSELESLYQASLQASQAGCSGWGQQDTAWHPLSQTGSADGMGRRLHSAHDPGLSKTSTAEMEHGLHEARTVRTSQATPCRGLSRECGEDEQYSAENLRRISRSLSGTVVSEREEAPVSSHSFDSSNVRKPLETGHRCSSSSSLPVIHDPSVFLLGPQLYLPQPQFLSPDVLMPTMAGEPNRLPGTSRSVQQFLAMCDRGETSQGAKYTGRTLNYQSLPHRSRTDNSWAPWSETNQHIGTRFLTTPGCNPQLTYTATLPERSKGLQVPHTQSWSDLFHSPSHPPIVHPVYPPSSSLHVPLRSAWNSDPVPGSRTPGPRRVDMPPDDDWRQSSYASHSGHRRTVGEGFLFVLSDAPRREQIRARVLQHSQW
active: [3]; compound concentration: 200uM -1.09 | [4]; compound concentration: 200uM -2.4 | [6]; compound concentration: 6.25uM -1.2 | [6]; compound concentration: 12.5uM -1.06 | [8]; compound concentration: 1.56uM -1.07 | [10]; compound concentration: 200uM -2.42
inactive: [1]; compound concentration: 50uM 0.403 | [1]; compound concentration: 200uM -0.685 | [2]; compound concentration: 50uM 0.55 | [2]; compound concentration: 200uM -0.727 | [3]; compound concentration: 50uM 0.0984 | [4]; compound concentration: 50uM 0.166 | [5]; compound concentration: 50uM -0.806 | [5]; compound concentration: 200uM -0.859 | [6]; compound concentration: 0.78uM -0.349 | [6]; compound concentration: 1.56uM -0.87 | [6]; compound concentration: 3.13uM -0.672 | [6]; compound concentration: 25uM -0.646 | [6]; compound concentration: 50uM -0.519 | [6]; compound concentration: 100uM -0.598 | [6]; compound concentration: 200uM -0.947 | [7]; compound concentration: 0.78uM 0.232 | [7]; compound concentration: 1.56uM -0.0979 | [7]; compound concentration: 3.13uM -0.457 | [7]; compound concentration: 6.25uM -0.449 | [7]; compound concentration: 12.5uM -0.888 | [7]; compound concentration: 25uM 0.0566 | [7]; compound concentration: 50uM -0.582 | [7]; compound concentration: 100uM -0.163 | [7]; compound concentration: 200uM -0.256 | [8]; compound concentration: 0.78uM 0.15 | [8]; compound concentration: 3.13uM -0.564 | [8]; compound concentration: 6.25uM -0.753 | [8]; compound concentration: 12.5uM -0.0765 | [8]; compound concentration: 25uM -0.601 | [8]; compound concentration: 50uM -0.182 | [8]; compound concentration: 100uM 0.38 | [8]; compound concentration: 200uM -0.201 | [9]; compound concentration: 50uM -0.125 | [9]; compound concentration: 200uM -0.766 | [10]; compound concentration: 50uM -0.559

UniProt Q8TE49
Chain of UniProt Q8TE49 (Q8TE49 whole entry): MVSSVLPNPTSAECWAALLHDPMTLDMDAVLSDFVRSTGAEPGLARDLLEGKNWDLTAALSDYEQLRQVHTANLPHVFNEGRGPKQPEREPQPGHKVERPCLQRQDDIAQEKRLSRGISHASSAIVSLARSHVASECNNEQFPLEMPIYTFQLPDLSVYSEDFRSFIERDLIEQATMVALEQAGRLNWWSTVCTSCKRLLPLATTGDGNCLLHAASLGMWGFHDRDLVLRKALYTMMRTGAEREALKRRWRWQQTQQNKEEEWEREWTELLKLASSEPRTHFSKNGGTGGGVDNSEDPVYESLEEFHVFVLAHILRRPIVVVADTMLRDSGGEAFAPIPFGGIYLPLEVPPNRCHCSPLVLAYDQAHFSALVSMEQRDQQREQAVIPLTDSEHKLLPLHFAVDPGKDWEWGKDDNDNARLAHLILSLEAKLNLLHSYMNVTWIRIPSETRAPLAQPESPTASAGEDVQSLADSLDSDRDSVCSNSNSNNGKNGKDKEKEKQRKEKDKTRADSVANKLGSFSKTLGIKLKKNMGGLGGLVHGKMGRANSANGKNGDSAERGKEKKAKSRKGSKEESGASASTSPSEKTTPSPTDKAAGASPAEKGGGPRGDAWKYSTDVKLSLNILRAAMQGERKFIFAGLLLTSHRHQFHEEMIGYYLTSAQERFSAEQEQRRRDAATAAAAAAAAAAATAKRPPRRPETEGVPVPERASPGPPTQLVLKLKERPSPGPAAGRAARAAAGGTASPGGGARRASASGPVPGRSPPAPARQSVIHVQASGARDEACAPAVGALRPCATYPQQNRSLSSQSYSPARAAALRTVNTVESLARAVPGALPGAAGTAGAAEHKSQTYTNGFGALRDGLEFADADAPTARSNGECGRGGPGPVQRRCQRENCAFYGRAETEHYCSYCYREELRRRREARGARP
inactive: [1]; compound concentration: 50uM -0.281 | [1]; compound concentration: 200uM -0.466 | [3]; compound concentration: 50uM -0.364 | [5]; compound concentration: 50uM -0.839 | [7]; compound concentration: 0.78uM -0.577 | [7]; compound concentration: 1.56uM -0.173 | [7]; compound concentration: 3.13uM -0.995 | [7]; compound concentration: 12.5uM -0.347 | [7]; compound concentration: 25uM -0.135 | [7]; compound concentration: 100uM -0.0704 | [8]; compound concentration: 0.78uM -1.04 | [8]; compound concentration: 12.5uM -0.835 | [9]; compound concentration: 50uM 0.126 | [10]; compound concentration: 50uM -0.481 | [10]; compound concentration: 200uM -1.23
active: [2]; compound concentration: 50uM -1.25 | [2]; compound concentration: 200uM -2.71 | [3]; compound concentration: 200uM -1.55 | [4]; compound concentration: 50uM -2.22 | [4]; compound concentration: 200uM -2.78 | [5]; compound concentration: 200uM -1.23 | [6]; compound concentration: 0.78uM -1.71 | [6]; compound concentration: 1.56uM -1.79 | [6]; compound concentration: 3.13uM -1.77 | [6]; compound concentration: 6.25uM -1.34 | [6]; compound concentration: 12.5uM -1.27 | [6]; compound concentration: 25uM -2.03 | [6]; compound concentration: 50uM -2.39 | [6]; compound concentration: 100uM -2.75 | [6]; compound concentration: 200uM -3.99 | [7]; compound concentration: 6.25uM -1.72 | [7]; compound concentration: 50uM -1.33 | [7]; compound concentration: 200uM -1.69 | [8]; compound concentration: 1.56uM -1.6 | [8]; compound concentration: 3.13uM -1.78 | [8]; compound concentration: 6.25uM -1.41 | [8]; compound concentration: 25uM -2.19 | [8]; compound concentration: 50uM -2.93 | [8]; compound concentration: 100uM -3.39 | [8]; compound concentration: 200uM -3.55 | [9]; compound concentration: 200uM -1.15

USP15 (UniProt Q9Y4E8)
Chain of UniProt Q9Y4E8 (Q9Y4E8 whole entry): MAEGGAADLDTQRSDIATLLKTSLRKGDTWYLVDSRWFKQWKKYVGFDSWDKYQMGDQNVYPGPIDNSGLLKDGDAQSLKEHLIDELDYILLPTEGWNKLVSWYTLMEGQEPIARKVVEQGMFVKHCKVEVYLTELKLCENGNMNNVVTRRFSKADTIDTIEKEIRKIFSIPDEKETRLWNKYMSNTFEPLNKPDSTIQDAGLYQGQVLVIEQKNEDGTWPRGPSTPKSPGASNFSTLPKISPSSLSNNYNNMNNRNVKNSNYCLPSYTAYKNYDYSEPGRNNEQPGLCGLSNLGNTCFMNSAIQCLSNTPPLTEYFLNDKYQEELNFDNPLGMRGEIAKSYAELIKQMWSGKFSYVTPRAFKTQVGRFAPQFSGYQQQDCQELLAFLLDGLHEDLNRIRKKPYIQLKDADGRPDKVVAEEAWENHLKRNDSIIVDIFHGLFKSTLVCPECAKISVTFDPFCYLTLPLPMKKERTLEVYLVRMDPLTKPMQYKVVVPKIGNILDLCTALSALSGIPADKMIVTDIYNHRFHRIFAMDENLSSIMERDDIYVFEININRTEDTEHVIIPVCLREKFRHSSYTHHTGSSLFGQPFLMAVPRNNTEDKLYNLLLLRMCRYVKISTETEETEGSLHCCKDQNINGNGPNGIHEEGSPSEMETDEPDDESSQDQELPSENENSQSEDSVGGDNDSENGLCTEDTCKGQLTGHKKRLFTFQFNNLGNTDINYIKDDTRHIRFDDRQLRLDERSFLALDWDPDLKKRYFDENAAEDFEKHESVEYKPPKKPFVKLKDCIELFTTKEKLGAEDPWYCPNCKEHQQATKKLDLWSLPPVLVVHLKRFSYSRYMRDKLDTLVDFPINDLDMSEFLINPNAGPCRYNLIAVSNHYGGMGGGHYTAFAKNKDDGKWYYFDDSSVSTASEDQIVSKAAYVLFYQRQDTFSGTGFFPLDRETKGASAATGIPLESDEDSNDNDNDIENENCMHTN
inactive: [1]; compound concentration: 50uM -0.208 | [1]; compound concentration: 200uM -0.456 | [2]; compound concentration: 50uM -0.352 | [2]; compound concentration: 200uM -0.178 | [3]; compound concentration: 50uM -0.273 | [3]; compound concentration: 200uM -0.899 | [4]; compound concentration: 50uM 0.0231 | [4]; compound concentration: 200uM 0.118 | [5]; compound concentration: 50uM -0.104 | [5]; compound concentration: 200uM -0.0799 | [6]; compound concentration: 0.78uM -0.111 | [6]; compound concentration: 1.56uM 0.00504 | [6]; compound concentration: 3.13uM -0.0668 | [6]; compound concentration: 6.25uM 0.00578 | [6]; compound concentration: 12.5uM 0.00284 | [6]; compound concentration: 25uM -0.194 | [6]; compound concentration: 50uM -0.0476 | [6]; compound concentration: 100uM -0.0886 | [6]; compound concentration: 200uM -0.0894 | [7]; compound concentration: 0.78uM -0.15 | [7]; compound concentration: 1.56uM -0.0871 | [7]; compound concentration: 3.13uM -0.0689 | [7]; compound concentration: 6.25uM -0.0495 | [7]; compound concentration: 12.5uM -0.0456 | [7]; compound concentration: 25uM -0.00914 | [7]; compound concentration: 50uM -0.0377 | [7]; compound concentration: 100uM -0.0901 | [7]; compound concentration: 200uM -0.162 | [8]; compound concentration: 0.78uM -0.089 | [8]; compound concentration: 1.56uM -0.101 | [8]; compound concentration: 3.13uM -0.0661 | [8]; compound concentration: 6.25uM 0.0971 | [8]; compound concentration: 12.5uM -0.119 | [8]; compound concentration: 25uM -0.0896 | [8]; compound concentration: 50uM -0.0399 | [8]; compound concentration: 100uM -0.0575 | [8]; compound concentration: 200uM -0.135 | [9]; compound concentration: 50uM -0.143 | [9]; compound concentration: 200uM -0.873 | [10]; compound concentration: 50uM -0.696
active: [10]; compound concentration: 200uM -1.38
